The values below come from paper PMC7862700, “An all-to-all approach to the identification of sequence-specific readers for epigenetic DNA modifications on cytosine”.

Chain of ETV1 (P50549 whole entry): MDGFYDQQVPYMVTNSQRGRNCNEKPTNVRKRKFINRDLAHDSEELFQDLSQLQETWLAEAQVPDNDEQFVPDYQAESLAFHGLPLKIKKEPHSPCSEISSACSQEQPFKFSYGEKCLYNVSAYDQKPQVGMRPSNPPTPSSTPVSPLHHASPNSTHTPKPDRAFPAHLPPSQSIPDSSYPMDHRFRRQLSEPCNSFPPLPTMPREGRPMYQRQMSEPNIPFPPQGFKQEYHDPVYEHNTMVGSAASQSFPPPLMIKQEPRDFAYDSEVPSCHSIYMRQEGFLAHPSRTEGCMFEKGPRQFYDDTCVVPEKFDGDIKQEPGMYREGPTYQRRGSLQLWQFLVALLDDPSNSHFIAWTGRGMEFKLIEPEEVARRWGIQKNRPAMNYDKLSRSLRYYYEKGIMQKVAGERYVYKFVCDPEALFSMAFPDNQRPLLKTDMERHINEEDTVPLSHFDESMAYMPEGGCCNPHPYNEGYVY
Chain of CRX (O43186 whole entry, the tested form may be a part): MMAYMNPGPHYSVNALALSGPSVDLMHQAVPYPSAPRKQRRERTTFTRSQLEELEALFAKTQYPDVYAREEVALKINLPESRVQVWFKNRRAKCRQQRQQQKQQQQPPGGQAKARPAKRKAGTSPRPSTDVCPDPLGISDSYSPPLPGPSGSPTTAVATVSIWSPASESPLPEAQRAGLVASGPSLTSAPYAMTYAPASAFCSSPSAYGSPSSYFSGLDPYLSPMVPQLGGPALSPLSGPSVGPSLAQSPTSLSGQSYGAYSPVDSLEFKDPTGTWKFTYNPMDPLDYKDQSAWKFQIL

One assay deals with CRX (Homo sapiens, UniProt O43186 1-299). The assay is described as follows: DAPPL (digital affinity profiling via proximity ligation, sequencing); 10 mM Tris-HCl pH 7.5, 50 mM NaCl, 1 mM DTT, 4% glycerol, room temperature, 30 min; GST-TFs on glutathione beads, 16-mer random dsDNA library, 0.1% formaldehyde crosslink after washing; high values mean tight binding. Particulars: protein: recombinant; tags: N-terminal GST; dsDNA, one strand shown. A digest of the protocol:
(§1)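 GST fusions of human transcription factors were expressed in yeast and captured with glutathione beads. Once given DNA barcodes and pooled alongside a tag-only sample, they were incubated for 30 min at room temperature with 200 nmole of a random double-stranded 16-mer DNA library in Tris/NaCl/DTT/glycerol buffer, then washed, crosslinked (0.1% formaldehyde), proximity-ligated, PCR-amplified and sequenced on an Illumina NextSeq500. The binding signal of each hexamer is its read frequency for a factor divided by its frequency for the tag-only sample.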
On to TTGTAT, for which the binding signal is 1.42 fold enrichment (6-mer frequency, TF over GST control).
Still for that read-out and setting: the result for ATGACC reads 1.31 fold enrichment (6-mer frequency, TF over GST control); that for AATGCC, 1.16 fold enrichment (6-mer frequency, TF over GST control).
The same measure, in the same setting: with TACTAT the figure was 1.48 fold enrichment (6-mer frequency, TF over GST control); with TATTCC, 1.77 fold enrichment (6-mer frequency, TF over GST control).
On the same count and under the same terms, with TTTCTA the figure was 1.97 fold enrichment (6-mer frequency, TF over GST control); with TCTCTA, 1.56 fold enrichment (6-mer frequency, TF over GST control); with CCGAAC, 1.17 fold enrichment (6-mer frequency, TF over GST control).
As for CTGCGA, the binding signal is 1.18 fold enrichment (6-mer frequency, TF over GST control).
On the same count and under the same terms, the result for GTATCC reads 1.22 fold enrichment (6-mer frequency, TF over GST control); that for TCCTTC, 1.72 fold enrichment (6-mer frequency, TF over GST control); that for TTAACC, 2.67 fold enrichment (6-mer frequency, TF over GST control).
Still for that read-out and setting: with ATTATA the figure was 3.2 fold enrichment (6-mer frequency, TF over GST control); with TCATTC, 1.22 fold enrichment (6-mer frequency, TF over GST control); with AAGTTC, 1.22 fold enrichment (6-mer frequency, TF over GST control).
The same measure, in the same setting: with TGCTTC the figure was 1.22 fold enrichment (6-mer frequency, TF over GST control); with ACAATC, 1.36 fold enrichment (6-mer frequency, TF over GST control); with TTTCCG, 1.39 fold enrichment (6-mer frequency, TF over GST control).
As for GATGGC, the binding signal was 1.11 fold enrichment (6-mer frequency, TF over GST control).
Still for that read-out and setting: with TCCCAT the figure was 1.43 fold enrichment (6-mer frequency, TF over GST control).

A further assay concerns the target ETV1 (Homo sapiens, UniProt P50549 1-477). The description is as above. Particulars: protein: recombinant; tags: N-terminal GST; dsDNA, one strand shown. A digest of the protocol: as §1
Take GACTCT: the binding signal was 1.32 fold enrichment (6-mer frequency, TF over GST control).
On the same count and under the same terms, the result for TTCAAG reads 1.29 fold enrichment (6-mer frequency, TF over GST control); that for GCTTTG, 1.16 fold enrichment (6-mer frequency, TF over GST control).
On to TCACCT, for which the binding signal was 1.19 fold enrichment (6-mer frequency, TF over GST control).
On the same count and under the same terms, with TGTTGC the figure was 1.4 fold enrichment (6-mer frequency, TF over GST control).
Still for that read-out and setting: the result for CCTTAA reads 1.34 fold enrichment (6-mer frequency, TF over GST control).
With ACTTCC, the binding signal is 8.66 fold enrichment (6-mer frequency, TF over GST control).
The same measure, in the same setting: the result for TGTTAA reads 1.13 fold enrichment (6-mer frequency, TF over GST control); that for TTACTA, 1.23 fold enrichment (6-mer frequency, TF over GST control); that for GATTCC, 1.21 fold enrichment (6-mer frequency, TF over GST control).
Consider TTACTC, for which the binding signal is 1.32 fold enrichment (6-mer frequency, TF over GST control).
In the case of AAGTAA, the binding signal is 1.31 fold enrichment (6-mer frequency, TF over GST control).
On the same count and under the same terms, with ATCTGG the figure was 1.24 fold enrichment (6-mer frequency, TF over GST control); with GAAATC, 1.5 fold enrichment (6-mer frequency, TF over GST control).
Turning to AACCCT, the binding signal was 1.38 fold enrichment (6-mer frequency, TF over GST control).
On the same count and under the same terms, with TCTCAC the figure was 1.3 fold enrichment (6-mer frequency, TF over GST control); with TTTAAA, 1.2 fold enrichment (6-mer frequency, TF over GST control); with CTATGC, 1.55 fold enrichment (6-mer frequency, TF over GST control).
On the same count and under the same terms, with CATCCT the figure was 1.55 fold enrichment (6-mer frequency, TF over GST control); with TCTTTG, 1.1 fold enrichment (6-mer frequency, TF over GST control); with TTGTAT, 1.3 fold enrichment (6-mer frequency, TF over GST control).
Take ATGACC: the binding signal is 1.62 fold enrichment (6-mer frequency, TF over GST control).
The same measure, in the same setting: with AATGCC the figure was 1.11 fold enrichment (6-mer frequency, TF over GST control).
Turning to TACTAT, the binding signal is 1.28 fold enrichment (6-mer frequency, TF over GST control).
Same read-out and setting: the result for TATTCC reads 1.52 fold enrichment (6-mer frequency, TF over GST control); that for TTTCTA, 1.47 fold enrichment (6-mer frequency, TF over GST control).
TCTCTA: the binding signal is 1.2 fold enrichment (6-mer frequency, TF over GST control).
Same read-out and setting: the result for CCGAAC reads 1.19 fold enrichment (6-mer frequency, TF over GST control).
For the sequence CTGCGA, the binding signal was 1.32 fold enrichment (6-mer frequency, TF over GST control).
Take GTATCC: the binding signal was 1.86 fold enrichment (6-mer frequency, TF over GST control).
In the case of TCCTTC, the binding signal was 2.05 fold enrichment (6-mer frequency, TF over GST control).
TTAACC: the binding signal was 1.28 fold enrichment (6-mer frequency, TF over GST control).
Still for that read-out and setting: with ATTATA the figure was 1.3 fold enrichment (6-mer frequency, TF over GST control); with TCATTC, 1.2 fold enrichment (6-mer frequency, TF over GST control).
As for AAGTTC, the binding signal is 1.34 fold enrichment (6-mer frequency, TF over GST control).
Consider TGCTTC, for which the binding signal is 2.19 fold enrichment (6-mer frequency, TF over GST control).
On the same count and under the same terms, the result for ACAATC reads 1.16 fold enrichment (6-mer frequency, TF over GST control); that for TTTCCG, 3.76 fold enrichment (6-mer frequency, TF over GST control); that for GATGGC, 1.31 fold enrichment (6-mer frequency, TF over GST control).
Still for that read-out and setting: the result for TCCCAT reads 1.37 fold enrichment (6-mer frequency, TF over GST control).

Another assay has as its target T1, ERF (Homo sapiens, UniProt P50548 1-548).
T1 sequence: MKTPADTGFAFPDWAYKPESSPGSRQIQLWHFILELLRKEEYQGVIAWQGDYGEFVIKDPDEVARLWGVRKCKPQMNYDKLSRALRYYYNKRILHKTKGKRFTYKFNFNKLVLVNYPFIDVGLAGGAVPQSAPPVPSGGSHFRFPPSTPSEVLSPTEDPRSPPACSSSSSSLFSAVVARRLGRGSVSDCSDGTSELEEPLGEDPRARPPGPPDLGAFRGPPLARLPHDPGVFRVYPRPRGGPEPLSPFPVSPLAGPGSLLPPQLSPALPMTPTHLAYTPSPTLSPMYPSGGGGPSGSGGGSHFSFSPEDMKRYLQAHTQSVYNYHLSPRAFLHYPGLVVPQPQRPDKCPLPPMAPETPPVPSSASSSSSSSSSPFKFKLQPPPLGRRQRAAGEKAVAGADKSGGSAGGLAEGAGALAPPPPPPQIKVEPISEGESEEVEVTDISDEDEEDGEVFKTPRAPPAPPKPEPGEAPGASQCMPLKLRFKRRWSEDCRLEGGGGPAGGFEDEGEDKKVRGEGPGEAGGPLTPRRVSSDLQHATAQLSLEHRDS
Described as above. Conditions: protein: recombinant; tags: N-terminal GST; dsDNA, one strand shown. A digest of the protocol: as §1
Turning to GACTCT, the binding signal is 1.58 fold enrichment (6-mer frequency, TF over GST control).
Same read-out and setting: the result for TTCAAG reads 1.27 fold enrichment (6-mer frequency, TF over GST control); that for GCTTTG, 1.09 fold enrichment (6-mer frequency, TF over GST control); that for TCACCT, 1.2 fold enrichment (6-mer frequency, TF over GST control).
For the sequence TGTTGC, the binding signal was 1.46 fold enrichment (6-mer frequency, TF over GST control).
Same read-out and setting: the result for CCTTAA reads 1.29 fold enrichment (6-mer frequency, TF over GST control); that for ACTTCC, 7.03 fold enrichment (6-mer frequency, TF over GST control).
The same measure, in the same setting: with TGTTAA the figure was 1.19 fold enrichment (6-mer frequency, TF over GST control); with TTACTA, 1.27 fold enrichment (6-mer frequency, TF over GST control).
In the case of GATTCC, the binding signal is 1.15 fold enrichment (6-mer frequency, TF over GST control).
Still for that read-out and setting: the result for TTACTC reads 1.27 fold enrichment (6-mer frequency, TF over GST control); that for AAGTAA, 1.27 fold enrichment (6-mer frequency, TF over GST control).
The same measure, in the same setting: the result for ATCTGG reads 1.25 fold enrichment (6-mer frequency, TF over GST control); that for GAAATC, 1.31 fold enrichment (6-mer frequency, TF over GST control).
Still for that read-out and setting: with AACCCT the figure was 1.17 fold enrichment (6-mer frequency, TF over GST control).
For the sequence TCTCAC, the binding signal was 1.44 fold enrichment (6-mer frequency, TF over GST control).
Regarding TTTAAA, the binding signal was 1.31 fold enrichment (6-mer frequency, TF over GST control).
As to CTATGC, the binding signal is 1.34 fold enrichment (6-mer frequency, TF over GST control).
On the same count and under the same terms, the result for CATCCT reads 1.49 fold enrichment (6-mer frequency, TF over GST control); that for TCTTTG, 1.2 fold enrichment (6-mer frequency, TF over GST control); that for TTGTAT, 1.28 fold enrichment (6-mer frequency, TF over GST control).
Turning to ATGACC, the binding signal is 1.42 fold enrichment (6-mer frequency, TF over GST control).
The same measure, in the same setting: the result for AATGCC reads 1.12 fold enrichment (6-mer frequency, TF over GST control).
On to TACTAT, for which the binding signal is 1.38 fold enrichment (6-mer frequency, TF over GST control).
The same measure, in the same setting: with TATTCC the figure was 1.49 fold enrichment (6-mer frequency, TF over GST control); with TTTCTA, 1.32 fold enrichment (6-mer frequency, TF over GST control).
For the sequence TCTCTA, the binding signal is 1.24 fold enrichment (6-mer frequency, TF over GST control).
As to CCGAAC, the binding signal is 1.23 fold enrichment (6-mer frequency, TF over GST control).
The same measure, in the same setting: the result for CTGCGA reads 1.22 fold enrichment (6-mer frequency, TF over GST control); that for GTATCC, 1.77 fold enrichment (6-mer frequency, TF over GST control).
Same read-out and setting: with TCCTTC the figure was 1.95 fold enrichment (6-mer frequency, TF over GST control); with TTAACC, 1.23 fold enrichment (6-mer frequency, TF over GST control); with ATTATA, 1.3 fold enrichment (6-mer frequency, TF over GST control).
Still for that read-out and setting: with TCATTC the figure was 1.15 fold enrichment (6-mer frequency, TF over GST control); with AAGTTC, 1.31 fold enrichment (6-mer frequency, TF over GST control); with TGCTTC, 1.81 fold enrichment (6-mer frequency, TF over GST control).
For ACAATC, the binding signal is 1.2 fold enrichment (6-mer frequency, TF over GST control).
As to TTTCCG, the binding signal is 3.3 fold enrichment (6-mer frequency, TF over GST control).
Still for that read-out and setting: with GATGGC the figure was 1.4 fold enrichment (6-mer frequency, TF over GST control).
The same measure, in the same setting: with TCCCAT the figure was 1.4 fold enrichment (6-mer frequency, TF over GST control).
